PubChem BioAssay (NCATS)
Results filed as inconclusive are left out. Calls of active or inactive are those of the source. The call rests on the fitted dose curve; in most records, active means well fitted inhibition curve with a large enough effect; inconclusive means small, poorly fitted or top-dose-only effect; inactive means flat fitted curve, though single readings scatter.

molecular target: Calcium and integrin-binding protein 1 (Homo sapiens) (UniProt Q99828); assay: Primary qHTS for Identification of Calcium Integrin Binding Protein 1 (CIB1) Competitor (AID 1508620); conditions: CIB1-GST / FITC-alphaIIb peptide fluorescence polarization; series mostly up to 57.7 µM; activity change, negative = inhibition: at the top concentration;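 further: GST tagged CIB1 binding a fluorescein labelled alphaIIb integrin peptide tracer; top concentration of the series differs between compounds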
Method in brief: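 Fluorescence polarization competition: CIB1-GST (1 uM final) preincubated with compound 15 min at room temperature, then FITC-labeled alphaIIb peptide (100 nM final) added for another 15 min. Polarization read at Ex 480/Em 540.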
On the % scale 0 is the no-effect control and ±100 the full control effect.

Chain of Calcium and integrin-binding protein 1 (Homo sapiens) (Q99828 whole entry, looked up): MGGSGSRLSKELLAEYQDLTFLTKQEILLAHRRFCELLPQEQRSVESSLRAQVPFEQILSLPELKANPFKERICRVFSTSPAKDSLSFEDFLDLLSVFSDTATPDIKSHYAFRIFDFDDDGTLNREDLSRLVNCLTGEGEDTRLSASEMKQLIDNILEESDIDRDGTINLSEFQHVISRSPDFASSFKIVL

Structure (SMILES)	activity change, negative = inhibition	Potency
CCOC(=O)O[C@]1(C(=O)OCCl)CC[C@@H]2[C@H]3CCC4=CC(=O)C=C[C@]4(C)[C@@H]3[C@@H](O)C[C@@]21C	-1.02% (inactive)	–
CO[C@H]1C[C@@H]2CC[C@@H](C)[C@@](O)(O2)C(=O)C(=O)N2CCCC[C@@H]2C(=O)O[C@H]([C@@H](C)C[C@@H]2CC[C@H](O)[C@H](OC)C2)CC(=O)[C@H](C)C=C(C)[C@@H](O)[C@@H](OC)C(=O)[C@H](C)C[C@H](C)C=CC=CC=C1C	-6.69% (inactive)	–
CCC(=O)NC[C@H](Cc1ccc(OCCc2nc(-c3ccccc3)oc2C)cc1)NC(C)=CC(=O)c1ccc(C(F)(F)F)cc1	-4.1% (inactive)	–
O=C1c2c(O)cc(O)cc2O[C@H](c2cc(O)c(O)c(O)c2)[C@H]1O	-8.46% (inactive)	–
CC=CC[C@@H](C)C(=O)[C@H]1C(=O)N[C@@H](C(C)C)C(=O)N(C)CC(=O)N(C)[C@@H](CC(C)C)C(=O)N[C@@H](C(C)C)C(=O)N(C)[C@@H](CC(C)C)C(=O)N[C@@H](C)C(=O)N[C@H](C)C(=O)N(C)[C@@H](CC(C)C)C(=O)N(C)[C@@H](CC(C)C)C(=O)N(C)[C@@H](C(C)C)C(=O)N1C	-4.26% (inactive)	–
O=c1ccn([C@@H]2O[C@H](CO)[C@H](O)[C@H]2O)c(=O)[nH]1	1.15% (inactive)	–
CNC1CCC(N(Cc2cccc(-c3ccncc3)c2)C(=O)c2sc3c(F)ccc(F)c3c2Cl)CC1 (configuration not stated)	–	inactive
COc1cc(O)c2c(c1)C(=O)c1cc(C)cc(O)c1C2=O	-2.81% [at 30.2 µM] (inactive)	–
CO[C@H]1C[C@@H]2CC[C@@H](C)[C@@](O)(O2)C(=O)C(=O)N2CCCC[C@@H]2C(=O)O[C@H]([C@H](C)C[C@@H]2CC[C@H](OCCO)[C@H](OC)C2)CC(=O)[C@H](C)C=C(C)[C@@H](O)[C@@H](OC)C(=O)[C@H](C)C[C@H](C)C=CC=CC=C1C	-5.2% (inactive)	–
COc1cc(Nc2ncc(F)c(Nc3ccc4c(n3)NC(=O)C(C)(C)O4)n2)cc(OC)c1OC	–	inactive
CO[C@H]1C[C@@H]2CC[C@@H](C)[C@@](O)(O2)C(=O)C(=O)N2CCCC[C@@H]2C(=O)O[C@H]([C@H](C)C[C@@H]2CC[C@H](OC(=O)C(C)(CO)CO)[C@H](OC)C2)CC(=O)[C@H](C)C=C(C)[C@@H](O)[C@@H](OC)C(=O)[C@H](C)C[C@H](C)C=CC=CC=C1C	0.887% (inactive)	–
CN(C)CCC=C1c2ccccc2COc2ccc(CC(=O)O)cc21	-0.379% (inactive)	–
Cc1cccc(Nc2nc(-c3ccncc3)cs2)c1	–	inactive
O=c1c(-c2ccc(O)cc2)coc2cc(O[C@@H]3O[C@H](CO)[C@H](O)[C@H](O)[C@H]3O)ccc12	-0.898% (inactive)	–
COc1ccc2c3c1OC1C[C@@H](O)C=C[C@@]31CCN(C)C2 (some centres not stated)	-5.82% (inactive)	–
CO[C@H]1C(=O)[C@]2(C)[C@@H](OC)C[C@H]3OC[C@@]3(OC(C)=O)[C@H]2[C@H](OC(=O)c2ccccc2)[C@]2(O)C[C@H](OC(=O)[C@H](O)[C@@H](NC(=O)OC(C)(C)C)c3ccccc3)C(C)=C1C2(C)C	2.82% (inactive)	–
NC[C@@H]1O[C@@H](O[C@H]2[C@@H](O)[C@H](O[C@@H]3[C@@H](O)[C@@H](N)C[C@H](N)[C@H]3O[C@H]3O[C@H](CN)[C@@H](O)[C@@H](O)[C@H]3N)O[C@H]2CO)[C@H](N)[C@@H](O)[C@@H]1O	-1.97% (inactive)	–
O=C1c2ccccc2-[n+]2ccc3c([nH]c4ccccc43)c21	-17.7% (inactive)	–
CC(C(=O)O)c1ccc(-c2ccccc2)c(F)c1 (configuration not stated)	-4.23% (inactive)	–

Structure (SMILES)	activity change, negative = inhibition	Potency
CO[C@H]1C=CO[C@@]2(C)Oc3c(C)c(O)c4c(O)c(c5c(c4c3C2=O)NC2(CCN(CC(C)C)CC2)N=5)=NC(=O)C(C)=CC=C[C@H](C)[C@H](O)[C@@H](C)[C@@H](O)[C@@H](C)[C@H](OC(C)=O)[C@H]1C	-12.4% [at 114 µM] (inactive)	–
Cc1nnc(C(C)C)n1C1C[C@H]2CC[C@@H](C1)N2CC[C@H](NC(=O)C1CCC(F)(F)CC1)c1ccccc1 (some centres not stated)	-6.95% (inactive)	–
O=C(O)[C@H]1O[C@H](Oc2cc3oc(-c4ccccc4)cc(=O)c3c(O)c2O)[C@H](O)[C@@H](O)[C@H]1O	-12.1% (inactive)	–
CC(C)(C)NC(=O)Nc1cccc(Nc2ncc(F)c(NC(C)(C)CO)n2)c1	–	inactive
CCOC1OC(=O)C[C@H]1NC(=O)[C@@H]1CCCN1C(=O)[C@@H](NC(=O)c1ccc(N)c(Cl)c1)C(C)(C)C (some centres not stated)	-1.61% (inactive)	–
C=CCc1ccc(O)c(-c2ccc(O)c(CC=C)c2)c1	0.999% (inactive)	–
CO[C@@H](C(=O)N1Cc2[nH]nc(NC(=O)c3ccc(N4CCN(C)CC4)cc3)c2C1)c1ccccc1	-2.87% (inactive)	–
CC(C)C(=O)Nc1ncc(-c2cc(C(F)F)nn2-c2c(Cl)cccc2Cl)s1	–	inactive
O=C(O)c1ccc(-c2cc3cccnc3c(-c3ccc4nonc4c3)n2)cc1	2.15% (inactive)	–
CC(=NNC(=S)N1CCC1)c1ccccn1	-11.1% (inactive)	–
CON=C(C(=O)N[C@@H]1C(=O)N2C(C(=O)OCOC(=O)C(C)(C)C)=C(C=Cc3scnc3C)CS[C@H]12)c1csc(N)n1	-2.1% (inactive)	–
CC[C@H]1OC(=O)[C@H](C)[C@@H](O[C@H]2C[C@@](C)(OC)[C@@H](O)[C@H](C)O2)[C@H](C)[C@@H](O[C@@H]2O[C@H](C)C[C@H](N(C)C)[C@@H]2O)[C@](C)(O)C[C@@H](C)CN(C)[C@H](C)[C@@H](O)[C@]1(C)O	-6.08% (inactive)	–
CC1(C)S[C@H]2[C@H](NC(=O)[C@@H](N)c3ccc(O)cc3)C(=O)N2[C@@H]1C(=O)O	-0.606% (inactive)	–
CCC(=O)O[C@]1(C(=O)CO)CC[C@H]2[C@@H]3CCC4=CC(=O)CC[C@]4(C)[C@@H]3CC[C@@]21C	2.56% (inactive)	–
C=C1C(=O)OC2C=C(C)CCC=C(C)CCC12 (configuration not stated)	-4.8% (inactive)	–
Cc1ccc([C@@H]2O[C@H](CO)[C@@H](O)[C@H](O)[C@@H]2O)cc1Cc1ccc(-c2ccc(F)cc2)s1	1.09% (inactive)	–
NC(CO)(CO)CCc1ccc(Sc2cccc(OCc3ccccc3)c2)cc1Cl	-6.46% (inactive)	–
O=C1NC(=O)C(=Cc2cccc(C(F)(F)F)c2)S1	-13.1% (inactive)	–
